Screens: PubChem BioAssay, National Center for Advancing Translational Sciences (NCATS)
TRHR enhancer-1: qHTS for Small Molecule Agonists and Allosteric Enhancers of Human TRH Receptor: Primary Screen for Enhancers; Thyrotropin-releasing hormone receptor (Homo sapiens), P34981; TRHR cells, fluo-8 calcium fluorescence, EC20 TRH enhancement; enhancement, % at 2 µM; 360,000 tested, 0.66% active; in the data active means enhancement above about 30%; further: 0% is about no effect
Target sequence (P34981 whole entry, looked up): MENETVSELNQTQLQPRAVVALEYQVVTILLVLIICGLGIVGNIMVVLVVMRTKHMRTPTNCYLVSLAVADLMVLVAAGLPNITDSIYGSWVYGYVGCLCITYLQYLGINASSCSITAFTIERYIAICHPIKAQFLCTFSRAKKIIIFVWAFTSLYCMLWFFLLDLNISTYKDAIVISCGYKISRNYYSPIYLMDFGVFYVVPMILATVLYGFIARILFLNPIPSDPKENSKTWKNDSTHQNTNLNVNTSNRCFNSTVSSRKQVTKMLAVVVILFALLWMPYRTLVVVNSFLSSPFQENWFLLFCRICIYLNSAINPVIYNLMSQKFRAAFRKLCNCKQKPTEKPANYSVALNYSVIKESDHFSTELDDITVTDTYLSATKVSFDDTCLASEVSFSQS
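Enhancer read-out: after compound pinning and an initial kinetic agonist-mode read, an EC20 of TRH (10 nM final) was injected and fluo-8 calcium signal (Ex 480/Em 530) followed at 1 s/cycle for 100 cycles in TRHR-expressing cells.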
TRHR agonist-1: qHTS for Small Molecule Agonists and Allosteric Enhancers of Human TRH Receptor: Primary Screen for Agonists | 360,000 tested, 0.18% active | activation, % at 2 µM | TRHR cells, calcium flux fluo-8, FDSS agonist mode | Thyrotropin-releasing hormone receptor (Homo sapiens), P34981; in the data active means activation above about 30%; further: 0% is about no effect
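Read-out: compound-evoked intracellular calcium rise in TRHR cells, fluo-8 dye, kinetic FDSS fluorescence at 1 s/cycle following a 10-cycle baseline. Cells cultured overnight before dye loading (30 min–1.5 h, RT).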
TRPML1 blocker: qHTS for Inhibitors of the Human Mucolipin Transient Receptor Potential 1 (TRPML1); Mucolipin-1 (Homo sapiens), Q9GZU1; TRPML1-inducible cells, Ca2+ dye fluorescence, FDSS; hits give low values; inhibition of EC80 agonist-evoked calcium signal; activity change, negative = inhibition, % (concentration not given with the values); 390,000 tested, 0.02% active; AID 624415, 2012; in the data active means activity change below about -50%; inconclusive means between about -30% and that limit;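 further: stimulus is agonist 54-4 at its EC80 concentration; on the % scale 0 is the no-effect control and ±100 the full control effect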
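Tet-induced TRPML1-DL cells loaded with Ca8 no-wash calcium dye were read kinetically on FDSS. Compound addition was followed by EC80 agonist 54-4 (4 uM final); inhibition was read over 110 s.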
TRPML1 ag: qHTS for Agonists of the Human Mucolipin Transient Receptor Potential 1 (TRPML1). 410,000 tested, 0.12% active. activation, % (no concentration beside the values). AID 624414, 2012. Mucolipin-1 (Homo sapiens), Q9GZU1. TRPML1-expressing cells, Ca2+ dye fluorescence, FDSS; in the data active means activation above about 50%; inconclusive means mostly about 30% to 49%; further: 0% is about no effect
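In this qHTS format, compounds were pin-transferred onto Ca8-dye-loaded TRPML1-DL cells induced with Tet overnight, and intracellular Ca2+ fluorescence was recorded kinetically for 110 s after a 10 s baseline. A subsequent 4uM final 54-4 (EC80) addition followed by a second 110 s read served as the antagonist phase.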
TRHR enhancer-2: qHTS for Small Molecule Agonists and Allosteric Enhancers of Human TRH Receptor: Confirmation Screen for Enhancers | shares compounds with TRHR enhancer-1 | TRH receptor cell assay, enhancer confirmation qHTS | activity change, negative = inhibition, % at 46.1 µM | 970 tested, under 10 active | AID 493076, 2011;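 further: compound effect scored on response to added TRH at EC20 of 10 nM; 0% is about no effect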
TRHR agonist-2: qHTS for Small Molecule Agonists and Allosteric Enhancers of Human TRH Receptor: Confirmation Screen for Agonists | shares compounds with TRHR enhancer-1 | TRHR-expressing cells, agonist activation read-out | Potency, µM (highest dose often 46.1 µM), inactives show top-dose activation, hits mostly activators | 970 tested, 8% active | AID 493078, 2011; further: potency means the concentration at half of the fitted maximal effect; 0% is about no effect; nearly all actives have a fitted effect of over 75% in size
Starred values were filed as active, the others as inactive; u = inconclusive; x = no result shown. Rows were chosen to be rich in hits. Some 0.81% of all compounds tested hit in one or more screens of this group. Unless noted, the call rests on the fitted dose curve; in most records, active means well fitted curve in the direction sought with a large enough effect; inconclusive means small, poorly fitted or top-dose-only effect, or another doubt; inactive means no such curve, though single readings can be large; an effect the other way counts as inactive or inconclusive.

SMILES | TRHR enhancer-1 | TRHR agonist-1 | TRPML1 blocker | TRPML1 ag | TRHR enhancer-2 | TRHR agonist-2
CCn1c(C)c(C)c2cc(C(=O)NC3CCCCCC3)ccc21 | 45* | 0 | 3 | 2 | u | 2%
CCCn1c(SCC(=O)N2CCCCC2)nnc1-c1ccco1 | 49* | 0 | 1 | 0 | 4 | -1%
COc1ccc(/C=C2\CC/C(=C\c3ccc(OC)cc3OC)C2=O)c(OC)c1 | -5 | 34* | -12 | u | 0 | 23µM*
Nc1nnc(-c2cc3c(ccc4ccccc43)oc2=O)s1 | -1 | 41* | x | x | 7 | u
Brc1ccc(-c2csc(NNC3=NCCCCC3)n2)cc1 | 2 | -1 | -3 | 0 | x | x
Cc1ncc([N+](=O)[O-])n1CCO | -11 | -1 | 7 | 0 | x | x
COc1cc(C(=O)N/N=C/c2ccc(OC(=O)c3ccccc3Cl)cc2)ccc1O | 53* | 0 | -12 | 2 | 6 | 6%
COc1cc(OC)cc(C(=O)NCc2cc(C)nc3ccccc23)c1 | -2 | 33* | 3 | 1 | -8 | 1%
Cc1cc(C=C2C(=O)c3ccccc3C2=O)c(C)n1-c1cccc(C(=O)O)c1 | 4 | 9 | 26 | 1 | x | x
O=C(N/N=C/c1sc2ccccc2c1O)c1ccccc1 | -6 | 38* | 19 | 15 | 1 | 21µM*
C[n+]1c(/C=C/c2ccnc3ccccc23)cc(/C=C/c2ccnc3ccccc23)c2ccccc21 | x | x | x | -1 | x | x
CCOC(=O)c1cnc(-n2nc(C)cc2C)nc1Nc1ccc(OC)cc1 | 42* | 0 | -8 | 0 | -3 | u
O=C1NC(Cc2c[nH]c3ccccc23)C(=O)N1Cc1cccc2ccccc12 (stereo not given) | 56* | 0 | -2 | 2 | -4 | 1%
CC(C)C[C@H](NC(=O)OC(C)(C)C)C(=O)N/N=C/c1ccc2nccnc2c1 | 53* | 0 | -6 | 0 | -5 | 1%
O=C1CN(S(=O)(=O)c2c(F)cccc2F)CCN1S(=O)(=O)c1ccc2c(c1)OCCO2 | 5 | 0 | x | x | x | x
COc1ccc(Cn2ncc3c4sc(C)cc4n(C)c3c2=O)cc1F | 5 | -1 | x | x | x | x
COc1cccc(NC(=O)COc2ccccc2C(=O)Nc2ccccc2)c1 | x | x | x | 0 | x | x
COc1ccc(S(=O)(=O)N(C)CC(=O)NC2CCCCC2)cc1Cl | -1 | -1 | 5 | 3 | x | x
COc1ccccc1N1C(C)=CC(=C(C#N)c2nc3ccccc3s2)C=C1C | -6 | 46* | -12 | 12 | u | 18µM*
Clc1ccc2c(Cl)cc[n+](CCC3CCCCC3)c2c1 | x | x | x | 0 | x | x
CCCC(=O)NC(C)c1nc2ccccc2n1CC (stereo not given) | 45* | 0 | -4 | 0 | -6 | 0%
COc1ccc(-c2csc(C)n2)cc1 | -1 | 0 | -3 | 3 | x | x
COc1ccc(C2C=C(c3ccccc3)Nc3nc(CCCO)nn32)cc1 (stereo not given) | 12 | 4 | 1 | 6 | x | x
Cc1c(C)c2cc3c(C)coc3cc2oc1=O | 41* | 0 | 5 | 1 | -8 | -1%
Cc1ccc2c(c1)c(Sc1ccccc1)c(CC(=O)O)n2C | 20 | 99* | 26 | 0 | -7 | 1%
Cc1ccc2nc(CO)[nH]c2c1 | x | x | x | 0 | x | x
O=C(c1ccc2c(=O)n(CC3CCCO3)c(=S)[nH]c2c1)N1CCN(C(=O)c2ccco2)CC1 (stereo not given) | x | x | x | 0 | x | x
COc1ccccc1NC(=O)c1ccc(S(=O)(=O)N2CCCC2)cc1 | -4 | 0 | -10 | -1 | x | x
Cc1cc(OCCCCNC(C)C)cc(C(C)C)c1 | 42* | 0 | -1 | 1 | 10 | 2%
